# The supplement of paper PMC6555819
# Columns and labels:
# Experiment in all cases: PBM binding z-score (relative to random genomic background probes); higher = stronger binding; sequences stand for … in GC…GCGATTGACAGCGTAGAATGAAGG
# [1] = system: PPARg:RXRa DBDmut IVT, anti-RXR (DBD mutation: RXRa K156A/R161A, NR concentration 270 nM, RXRa partner concentration 90 nM)
# In short: (§1)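 Custom Agilent 4×180K protein-binding microarrays carried double-stranded probes. Their 34-nt variable regions held direct-repeat seeds, single-nucleotide variants, half-site ablations and random human genomic background sequences. Arrays were incubated 1 h with ligand-free nuclear receptor dimers in PBS pH 7.4, 2% milk, 0.02% Triton X-100, 1 mM DTT, 0.2 mg/mL BSA and 0.4 mg/ml salmon testes DNA. Antibodies against each partner (one per run) detected binding, and scanned fluorescence was regression-normalized. Binding z-scores use random background probes as reference.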
# [2] = system: PPARg:RXRa IVT, anti-PPARg (NR concentration 270 nM, RXRa partner concentration 90 nM)
# In short: as §1
# [3] = system: PPARg DBDmut:RXRa IVT, anti-PPARg (DBD mutation: PPARg1 K132A/R137A, NR concentration 270 nM, RXRa partner concentration 90 nM)
# In short: as §1
# [4] = system: PPARg DBDmut IVT, anti-PPARg (DBD mutation: PPARg1 K132A/R137A, NR concentration 270 nM)
# In short: as §1
# [5] = system: PPARg homodimer (NR concentration 180 nM)
# In short: as §1
# [6] = system: PXR:RXRa (NR concentration 270 nM, RXRa partner concentration 90 nM)
# In short: as §1
# [7] = system: PXR homodimer (NR concentration 270 nM)
# In short: as §1
# [8] = system: RARa:RXR (NR concentration 270 nM, RXRa partner concentration 90 nM)
# In short: as §1
# [9] = system: RARa homodimer (NR concentration 270 nM)
# In short: as §1
# [10] = system: RARb:RXRa (NR concentration 270 nM, RXRa partner concentration 90 nM)
# In short: as §1
# [11] = system: RARb homodimer (NR concentration 270 nM)
# In short: as §1
# [12] = system: RARg:RXRa (NR concentration 270 nM, RXRa partner concentration 90 nM)
# In short: as §1
# [13] = system: RARg homodimer (NR concentration 270 nM)
# In short: as §1
# [14] = system: RXRa DBDmut IVT, anti-RXR (DBD mutation: RXRa K156A/R161A, NR concentration 90 nM)
# In short: as §1
# [15] = system: RXRa homodimer (NR concentration 180 nM)
# In short: as §1
# [16] = system: THRa:RXRa (NR concentration 90 nM, RXRa partner concentration 90 nM)
# In short: as §1
# [17] = system: THRa homodimer (NR concentration 90 nM)
# In short: as §1
# [18] = system: VDR:RXRa (NR concentration 270 nM, RXRa partner concentration 90 nM)
# In short: as §1
# [19] = system: VDR homodimer (NR concentration 270 nM)
# In short: as §1
Sequence,PBM binding z-score [1],PBM binding z-score [2],PBM binding z-score [3],PBM binding z-score [4],PBM binding z-score [5],PBM binding z-score [6],PBM binding z-score [7],PBM binding z-score [8],PBM binding z-score [9],PBM binding z-score [10],PBM binding z-score [11],PBM binding z-score [12],PBM binding z-score [13],PBM binding z-score [14],PBM binding z-score [15],PBM binding z-score [16],PBM binding z-score [17],PBM binding z-score [18],PBM binding z-score [19]
ACTCGGAGGACAAAGGTCATAGCTACGCCAGTGA,1.2,4.45,0.463,0.599,3.32,5.22,0.775,5.76,1.36,4.83,4.7,6.88,5.24,1.91,6.51,4.13,1.2,4.68,2.55
TCCATTAGTTGAAGGGCAACCGACGAGTCCGTTT,2.37,0.637,0.0905,0.783,1.13,1.16,0.683,0.989,0.466,1.86,1.47,0.679,0.586,1.9,1.05,0.553,0.351,1.02,1.57
ACAGACAGGTGAGTGAAGGTAATTCAGCTGGACG,0.0687,0.119,0.248,-0.584,-0.206,-0.2,-0.191,-9.88e-05,-0.0883,0.49,-0.0285,0.335,0.578,-0.442,0.191,1.25,-0.521,-0.394,-0.158
AGAATGAGGTTACCAAAAATCAGGGAAACGCTTG,4.5,3.48,1.31,0.817,0.553,1.04,-0.0178,1.76,0.389,2.08,0.769,1.84,1.53,1.07,2.47,2.57,1.03,1.03,0.541
AGAATGAGTTTAAGATCAGGGAAACAGAATACAT,-0.319,-0.227,0.514,0.367,0.191,0.341,0.729,0.163,0.965,0.406,-0.102,0.254,0.612,2.68,0.484,0.276,-0.184,0.803,2.06
AGTCAAAGTTCATCTAGGTAACGTATGATATGCT,0.872,3.88,1.48,1.76,2.9,5.12,7.63,3.93,1.68,4.95,3.98,5.57,6,4.68,4.58,3.23,0.203,4.91,5.23
CCTGCTAGGTCAATGGTCAGCGAAAGCAGCTCGC,4.19,4.06,0.555,-0.25,1.7,0.865,-0.255,1.87,-0.0474,3.71,2.63,3.65,4.18,1.73,2.11,2.32,0.558,0.881,-0.0463
TCTTGTAGATCAAGCTGGTTAAGAAAGCCTGAGT,1.49,0.0134,0.281,0.0135,-0.627,0.0638,0.0966,-0.059,-0.593,-0.304,-0.589,-0.384,-0.528,0.614,-0.39,-0.367,-0.87,0.112,-0.547
ATCTCTAGGTAAAAGTTTAGTGAATCCCGAGGAT,2.01,2.09,0.984,0.97,0.897,0.34,0.253,0.103,0.693,0.667,0.137,0.438,0.614,-0.116,0.318,0.379,0.343,0.124,0.554
CCGACTGGGGCAGAAAGGTTAGCATACCATCCGG,1.54,1.41,-0.783,-1.16,-0.251,0.123,-0.44,0.634,0.154,1.43,1.74,0.906,0.862,-0.65,0.988,0.31,-0.682,0.00712,-0.346
CCTACTGGGCCACGAAAGGTCATAGATTCAGTGA,5.75,6.04,0.35,1.08,3.16,4.97,0.915,5.39,0.471,4.03,4.58,4.73,4.53,-0.0363,4.95,3.84,0.901,3.89,1.31
GCTAGCAGGCCATTTGGGTCACTCGATGACGGGC,2.18,2.18,-0.31,-1.28,-0.101,0.388,-0.29,0.794,-0.742,1.39,1.9,0.925,1.25,0.253,0.666,1.66,0.48,0.762,0.416
ATATGTAGATTATCGGGTCATTCAGTTTGCGCAT,2.57,2.72,1.49,1.26,1.63,3.39,6.51,2.84,0.767,1.85,2.3,1.94,1.35,1.21,2.45,3.14,2.5,4.87,4.05
AGTCAATGTTCAGGACGAGGTAACGTAAAGCACG,-0.569,0.526,0.282,0.266,-0.126,-0.119,-0.33,0.306,0.567,0.167,0.0341,0.243,0.459,-0.371,0.279,2.16,1.78,0.00608,0.209
CCTGGTTGGTCAAGGTCACACACGCTATAGGTAC,1.12,3.26,0.676,0.0653,3.15,4.44,2.85,4.78,2.07,4.41,4.45,4.58,4.71,1.46,4.69,4.36,4.54,4.37,3.51
CCTAGCAGGCCATTCTGGGTCACTCAAGGCTTGA,3.36,3.51,-0.645,-1.57,0.115,1.61,-0.27,1.71,-0.611,1.75,2.48,1.3,1.75,0.405,1.14,4.1,0.668,1.04,0.435
CGTCCAAGGTCAGAGAGGTCAGTCAATGCCGAGT,2.82,3.35,-0.282,-0.369,4.06,6.13,12.6,5.82,1.78,5.12,5.37,6.53,7.2,3.32,5.76,4.46,2.83,7.68,5.88
AGAATGAGGTTACCAAAGATCAGGGCAACGCTTG,3.79,3.77,0.564,0.291,0.848,1.81,-0.116,2.47,-0.187,2.43,1.97,2.24,1.97,1.14,2.77,3.16,1.2,1.69,0.728
GCTATTAGTCGAAAGGGCAACCGAATGATTCTCG,0.549,0.458,0.65,0.0546,0.852,0.446,-0.0421,0.942,0.125,2.07,2.08,1.09,1.5,0.643,0.86,0.548,-0.36,0.247,0.289
CATACAGGGTCAGCTAGGCCTGAGTAGGGACGGC,1.1,2.26,0.675,-0.0533,1.27,1.8,-0.411,3.27,0.583,3.86,2.93,4.26,4.49,1.02,4.15,2.71,0.977,2.61,0.628
TCTCGGAGGACACGAAAGGTCAGCGCTCGACATC,2.02,1.8,-0.121,0.158,3.31,4.36,0.337,4.86,1.84,4.42,4.96,5.25,6.15,1.39,4.52,3.89,1.76,3.67,1.13
AGAATGAGTTTACCAAAGATCAGGGAAACGCTTG,-0.401,-0.237,0.734,-0.0652,-0.566,0.296,0.241,-0.198,-0.325,0.347,-0.757,-0.0513,0.236,3,0.272,-0.103,-0.687,1.05,1.78
TCTAGTTGGTCAAGGAGGTCACACACGACGGGTA,2.22,3.77,0.973,1.49,2.56,4.22,1.23,4.22,1.46,3.47,4.26,4.38,4.29,0.835,4.27,3.57,2.15,5.23,2.71
CCTAGTTGGTCAGGGTCACACACGCTATAGGTAC,1.32,2.77,0.391,0.0582,2.15,3.91,1.38,4.76,1.57,3.43,3.88,4.11,3.38,1.6,4.93,3.63,2.49,4.17,2.69
TCAATTAGTTGATTAGGGCAACCGAAACAGCGGA,2.01,1.32,0.608,0.646,-0.173,0.326,0.219,0.567,0.493,0.665,0.454,0.298,0.178,0.983,0.591,0.541,0.0743,0.35,0.229
ATATGTAGGATACATCCGGGTCATTCAGGCTATG,3.21,3.86,1.63,1.37,1.25,2.39,1.38,2.42,0.161,1.2,2.18,1.58,1.43,0.223,1.95,2.99,1.95,3.21,2.23
CCTATTAGTTGACCATCAGGGCAACCGAAGCTCG,0.536,0.814,0.556,0.943,1.44,0.0854,0.589,0.0403,1.51,1.07,1.35,0.553,0.807,0.518,0.205,1.19,0.957,0.508,0.592
TTACCAAGGGGAAAGGTCGTTGATGCACGCCTTG,0.296,2.61,0.358,0.0839,1.27,2.44,0.149,2.73,-0.553,1.77,1.72,1.92,0.864,0.0883,2.86,1.4,-0.14,1.98,1.52
CCTATTAGTTGAGCATAAGGGCAACCGAAGCTCG,-0.00699,0.0681,-0.0638,0.243,1.36,0.18,0.549,0.348,1.39,1.1,1.42,0.728,0.652,0.381,0.162,1.58,0.923,0.408,0.43
GTACCAAGGTGACTAGGTCGTTGATGAGTAGGCG,1.99,3.81,0.227,-0.333,0.145,0.12,-0.403,0.639,0.0203,1.55,0.945,0.955,0.808,-0.648,0.837,1.87,0.333,0.346,0.099
